PubChem BioAssay AID504332 (National Center for Advancing Translational Sciences (NCATS), 2011)
Several values for one entry are separate records, joined by “and”; a condition that tells them apart may be missing. Equal entries are not always repeated. The whole screen tested about 350,000 compounds, of which about 31,000 (8.9%) were called active. Inconclusive results (about 15%) are left out. Calls follow the shape of the dose curve; as a rule, active = well fitted inhibition curve with a large enough effect; inconclusive = small, poorly fitted or top-dose-only effect; inactive = no such curve, though single readings can be large or run the other way. What follows is part of a selection rich in actives, with near analogues and random picks from the rest. A structure can be active in one record and inactive in another.

The compounds below were run against Histone-lysine N-methyltransferase EHMT2 (Homo sapiens) (UniProt Q96KQ7) (assay: qHTS Assay for Inhibitors of Histone Lysine Methyltransferase G9a). Settings: G9a H3K9 monomethylation, AlphaScreen, 2 h; series mostly up to 102 µM; activity, negative = inhibition: at the top concentration.
Excerpt: Methylated lysines, on the N-terminal tails of histone proteins serve as epigenetic markers to recruit factors that can then modify local chromatin structure to lead to functional consequences. G9a and other members of the SUV39 family of the SET domain-containing superfamily of histone lysine methyltransferases (HMT) have been identified to specifically methylate Lys9 of histone H3 (H3K9). G9a catalyzes the mono- and di-methylation of H3K9 in mammalian euchromatic regions, where the resulting H3K9me2 is indicative of transcriptional repression. […] The inhibition of G9a will result in transcriptional activation and work synergistically with DNA methyltransferase and histone deacetylase inhibitors, to kill cancer cells. This qHTS assay for identification of G9a inhibitors is a chemiluminescence based AlphaScreen (PerkinElmer). Methylation of biotinylated-histone peptide is measured through specific antibody-based detection, in conjunction with streptavidin-coated donor and anti-IgG antibody-coated acceptor beads. The method is particularly well suited for detection of inhibitors acting by the desired histone peptide competitive mechanism and is applicable to testing other HMTs. Although AlphaScreen has significant advantages with its utility in a variety of epigenetic target assays, the primary screening data provided in this deposition should be used with caution due to the prevalence of screening artifacts. An AlphaScreen counterscreen is highly recommended to be run against any putative actives to eliminate non specific artifacts. Alternatively, one can use other AlphaScreen assays in PubChem to filter out promiscuous hits. Quinn et al. A chemiluminescence-based method for identification of histone lysine methyltransferase inhibitors. Mol Biosyst 6(5): 782-8. 2010. PMID: 20567762 [2] Baell,Holloway. New substructure filters for removal of pan assay interference compounds (PAINS) from screening libraries and for their exclusion in bioassays. J Med Chem. 53(7):2719-40. 2010. PMID: 20131845 NIH Molecular Libraries Probe Production Network [MLPCN] NIH Chemical Genomics Center [NCGC] Structural Genomics Consortium (SGC) NIH Grant: 5U54 MH084681-02
To each well of a 1,536w plate, 2ul of HMT enzyme (final 20nM) were added, using a nanoliter dispenser. The G9a- and GLP-inhibitor BIX-01294 (CID: 25150857) are used as an intraplate control, with a 16-point titration in duplicate. A Kalypsys pin-tool transferred 23nl of library compound solution in DMSO to each well. Following a 15 min incubation of enzyme with compounds at room temperature, 1ul mixture of b-H3K9 peptide substrate (final 500nM) and SAM cofactor (final 20uM) were added. Reactions were allowed to proceed at room temperature for 2 hours. Methylated b-H3K9 peptide product was detected with 0.5 ug/mL rabbit polyclonal anti-monomethyl histone H3K9 antibody (Abcam Inc., Cambridge, MA) and 20 ug/mL each streptavidin-coated donor and anti-rabbit IgG acceptor AlphaScreen beads. Antibody and beads were added in a 1ul dispense, for a final volume of 4ul, and plates were incubated, protected from the light, for 10 min at room temperature. Microplates were then read on an EnVision multilabel plate reader using the 1,536 plate HTS AlphaScreen aperture (excitation time 80 ms, measurement time 240 ms).
% is scaled to controls: 0 for no effect and ±100 for the full control effect; potency is read from the fitted curve at half-maximal effect.
Also: nearly all actives have a fitted effect of over 75% in size.

Sequence of Histone-lysine N-methyltransferase EHMT2 (Homo sapiens) (Q96KQ7 913-1193 limits assumed): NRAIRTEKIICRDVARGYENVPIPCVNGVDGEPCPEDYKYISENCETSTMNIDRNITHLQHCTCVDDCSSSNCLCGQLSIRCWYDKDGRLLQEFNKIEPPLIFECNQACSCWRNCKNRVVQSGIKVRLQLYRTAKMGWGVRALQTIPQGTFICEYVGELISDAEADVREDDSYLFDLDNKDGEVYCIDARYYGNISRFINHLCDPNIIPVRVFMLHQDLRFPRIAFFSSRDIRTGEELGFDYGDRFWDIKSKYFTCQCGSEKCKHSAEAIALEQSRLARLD

Compound	activity, negative = inhibition	Potency
O=C(OCC1O[C@@H](OC(=O)c2cc(O)c(O)c(O)c2)[C@@H](OC(=O)c2cc(O)c(O)c(O)c2)[C@@H](OC(=O)c2cc(O)c(O)c(O)c2)[C@@H]1OC(=O)c1cc(O)c(O)c(O)c1)c1cc(O)c(O)c(O)c1 (some centres undefined)		50.1 µM (active)
CN(C)[C@@H]1C(=O)C(C(N)=O)=C(O)[C@@]2(O)C(=O)C3=C(O)c4c(O)cccc4[C@@](C)(O)C3CC12 (some centres undefined)		22.4 µM (active)
CC[N+]1(CCOC(=O)C(O)(c2ccccc2)c2ccccc2)CCCCC1	-33.9% [at 12.7 µM] (inactive)	
CCN(CC)P(=O)(Oc1cccc(C)c1)N(CC)CC	-21.3% (inactive)	
CCN(CC)C(=O)c1ccc(NC(=O)c2cc(-n3cnnc3)ccc2Cl)cc1	-47.2% [at 12.7 µM] (inactive)	
COC(=O)c1ccc2[se]c(CC3CCCCC3)c(I)c2c1	-2.16% [at 59 µM] (inactive)	
COc1ccc(-c2nc(CS(=O)CC(=O)N3CCC4(CC3)OCCO4)c(C)o2)cc1 (centres undefined)	-4.28% [at 12.7 µM] (inactive)	
CN(c1ccccc1)c1ccc([N+](=O)[O-])c2nonc12		15.8 µM (active)
COC(=O)C1=C(c2ccc(Cl)c(C(F)(F)F)c2)C[C@@H]2CC[C@H]1N2C(=O)NC1CC1	7.94% [at 0.501 µM] (inactive)	
CCOP(=S)(OCC)SCOC(=O)NCC(=O)OC	22% [at 59 µM] (inactive)	
CC(=O)OC1C2CCC3C1(CC(O)[C@@]1(O)[C@@H](CC(O)C1(C)C)[C@]3(C)O)C[C@@]2(C)O (some centres undefined)	-31.5% [at 2.33 µM] (inactive)	
CCN(CC)C(=O)c1ccc(NC(=O)c2sccc2-c2ccccc2)cc1	-8.18% (inactive)	
Cc1ccc(C)c(NC2=NCCCS2)c1	-38.9% (inactive)	
O=C1NC(=O)N(Cc2ccco2)C(=O)/C1=C\c1ccc(-c2ccc(F)cc2)o1		12.6 µM (active)
CCNC[C@H](O)c1cccc(O)c1	5.63% [at 21.5 µM] (inactive)	
COc1ccc(NC(=O)N2CCC3(CC2)OCCO3)c(OC)c1	18.8% (inactive)	
CCN(CC)CCOC(=O)c1cc2cc(COC)ccc2o1		17.8 µM (active)
CCN1CC2C3CCC(C)(O3)C2C1 (centres undefined)	-1.34% (inactive)	
CNC(=O)N(C)c1nnc(C(C)(C)C)s1	-1.28% [at 12.7 µM] (inactive)	
CC(=O)Cc1ccc(OC(C)C)cc1	-0.528% (inactive)	

Compound	activity, negative = inhibition	Potency
O=C(COC(=O)Cc1ccccc1)Nc1ccc(F)cc1	7.02% (inactive)	
N#CC(C#N)=Cc1cc(O)c(O)c([N+](=O)[O-])c1		14.1 µM (active) and 15.8 µM (active)
CC(C)n1c(=O)c(C=Nc2ccc(Br)cc2)c(O)n(Cc2ccco2)c1=O	1.83% [at 59 µM] (inactive)	
COC(=O)CN1C(=O)C2(C(C(=O)OC)=C(N)Oc3ccccc32)C2=C1CC(C)(C)CC2=O (centres undefined)	17.5% [at 59 µM] (inactive)	
Oc1cc2c(cc1CN1CCN(c3ccccc3)CC1)OCO2		10 µM (active)
NC[C@H](O)c1ccc(O)cc1	24.2% [at 21.5 µM] (inactive)	
CCOC(=O)CC1=C(C(=O)OCC)C2(C(=O)N1)C(C(=O)OC)=C(N)Oc1ccccc12 (centres undefined)	inactive	
COc1ccc2c(c1O)-c1cccc3c1[C@@H](C2)N(C)CC3		7.94 µM (active)
O=c1c2ccccc2nc(-c2ccccc2)n1-c1ccccn1	0.769% [at 0.501 µM] (inactive)	
Cc1ccc(-c2nn(CCC#N)cc2C(=O)O)cc1C	4.34% (inactive)	
CN(C)S(=O)(=O)c1cc(C(=O)N2CCC(C(=O)O)(c3ccccc3)CC2)ccc1Cl	8.28% (inactive)	
Cc1noc(C)c1CSc1nc2cc(S(=O)(=O)N3CCOCC3)ccc2o1		3.16 µM (active)
c1csc(CN2CC3(CCNCC3)C2)n1	-16.9% [at 12.7 µM] (inactive)	
CCOC(=O)C1CN(C)CCC1=O (centres undefined)	26.6% [at 2.33 µM] (inactive)	
O=C(CCC(=O)N1C[C@H]2C[C@@H](C1)c1cccc(=O)n1C2)NCc1ccccc1C(F)(F)F	12.2% [at 0.501 µM] (inactive)	
OC1/C(=C/c2ccc(C(F)(F)F)cc2)N2CCC1CC2 (centres undefined)	inactive	
C[C@]12CC[C@H](O)C[C@H]1CC[C@@H]1C2CC[C@]2(C)[C@@H](C3=CC(=O)OC3)[C@@H](O)C[C@]12O (some centres undefined)	-8.99% [at 2.33 µM] (inactive)	
O=C(CCCn1c(=O)[nH]c2cc(Cl)ccc2c1=O)N1CCC2(CC1)OCCO2	-2.1% (inactive)	
O=C(N/N=C/c1c(O)n(C2CC2)c(=S)[nH]c1=O)c1ccccc1Cl	21.3% (inactive)	
Cc1ncsc1CCCl		inactive and 23.8 µM (active)

Compound	activity, negative = inhibition	Potency
CN(C)c1nc(N(C)C)nc(N(C#N)CCCl)n1		39.8 µM (active)
CC(Cc1cccs1)NCc1ccc(Cl)cc1 (centres undefined)	-3.26% (inactive)	
COc1cccc(C(=O)N2C[C@H]3C[C@@H](C2)c2cccc(=O)n2C3)c1	1.87% [at 12.7 µM] (inactive)	
Cc1cccc(OP(=O)(Oc2cccc(C)c2)OC(c2ccccc2)C(F)(F)F)c1 (centres undefined)	170% (inactive)	
Cc1nn(-c2ccccc2)c(C)c1NC(=O)COC(=O)Cc1ccccc1	-0.2% (inactive)	
O=C(O)c1ccccc1NC(=O)C1C2CCC(O2)C1C(=O)O (centres undefined)	-2.22% [at 0.501 µM] (inactive)	
COc1ccccc1-c1[se]c2ccccc2c1I	71.9% [at 59 µM] (inactive)	
ClC(Cl)(Cl)c1ccccc1	-20.6% [at 0.501 µM] (inactive)	
CN1CCc2nc(SC(C(=O)O)c3ccccc3)c(C#N)c(-c3cccs3)c2C1 (centres undefined)		31.6 µM (active)
CCC1(C)CC(=O)NC1=O (centres undefined)	28.2% [at 12.7 µM] (inactive)	
CCN1c2nc3c(C)cccn3c(=O)c2CC2(C(=O)N(C)C(=O)N(C)C2=O)C1C (centres undefined)	7.48% [at 12.7 µM] (inactive)	
O=C(COC(=O)c1ccccc1)Nc1ccc(Cl)cc1C(=O)c1ccccc1	0.53% (inactive)	
Cn1c(O)c(C=NCCCC(=O)O)c(=O)n(C)c1=O	-19.8% (inactive)	
NC(=O)Cn1cc(C(=O)c2ccccc2F)c2ccccc21	24.1% (inactive)	
NC(=O)Nc1cccc(C(F)(F)F)c1	2.76% [at 59 µM] (inactive)	
CN(C)/C=C(\C=[N+](C)C)c1[nH]ncc1[N+](=O)[O-]	-35.8% (inactive)	
CCN1CCN(c2ccc([N+](=O)[O-])cc2C#N)CC1	-50% (inactive)	
COc1ccccc1N=Nc1c(O)[nH]c(=S)[nH]c1=O		39.8 µM (active)
c1ccc(CCCCN2CCC(c3ccccc3)CC2)cc1	9.12% [at 59 µM] (inactive)	
